Laboratory results taken from PubChem BioAssay.
The source made the active and inactive calls.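 The calls were made as follows, unless noted: active = inhibition of the reporter signal at or above 50%; inactive = inhibition below 50%.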

Assays:
[1] = inhibitors of TNFa-induced NFkB p65 translocation, primary screen, imaging, HUVEC, MLSMR starter and 10KST1 sets (AID 438;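 active = inhibition above 20% together with a positive visual image hit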;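 also: compound added about 3h40 before a 20 min TNFalpha stimulation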;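 as to inhibition: signal is the nuclear over cytoplasmic p65 intensity ratio per well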); conditions: HUVEC TNFa-induced p65 nuclear translocation; cell count: measured here: nuclei count (cytotoxicity indicator), at 2.08 µM; inhibition: at 2 µM, stronger effect = higher value, 0% TNFa-plus-vehicle, 100% no-TNFa wells
[2] = reduction of polyQ htt aggregates in cells – imaging, exon1htt(103Q)mCFP cells, high-content imaging, primary screen (AID 483;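 active = visual image review flags a hit and inhibition of aggregation exceeds 20%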;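 also: compound exposure lasted 3 days before fixation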;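 as to nuclei count: percent of the per-plate median nuclei count of sample wells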); conditions: exon1htt(103Q)mCFP cell line, aggregate imaging, at 2 µM; inhibition of aggregation: stronger effect = higher value; nuclei count: measured here: cell count, toxicity
[3] = endothelial E-selectin expression blockers – imaging, HUVEC, immunofluorescence, MLSMR starter and 10KST1 sets, primary screen (AID 487;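 active = visually confirmed hit in the image check and inhibition above 20%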;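 as to inhibition: signal is fraction of cell area covered by stained E-selectin grains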;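 as to nuclei count: 100% = median nuclei count of all wells on the same plate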); conditions: HUVEC TNFalpha-induced E-selectin immunofluorescence imaging, at 2 µM; inhibition: stronger effect = higher value; nuclei count: measured here: cell number, toxicity
[4] = molecular target: Voltage-gated potassium channel subunit beta-2 (Rattus norvegicus) (UniProt P62483); assay: inhibitors of rat Kvbeta2 reductase activity – biochemical, NADPH fluorescence, primary screen (AID 622;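 active = fluorescence slope higher than the sample average by over 3 SD, cut at about -0.22 in these data, passing the limit was not always enough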;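 also: slope of raw intensity against log time taken from 70 to 1610 s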); conditions: recombinant KvBeta, 4-cyanobenzaldehyde reduction, at 10 µM, stronger effect = higher value
Chain of Voltage-gated potassium channel subunit beta-2 (Rattus norvegicus) (P62483 whole entry, looked up): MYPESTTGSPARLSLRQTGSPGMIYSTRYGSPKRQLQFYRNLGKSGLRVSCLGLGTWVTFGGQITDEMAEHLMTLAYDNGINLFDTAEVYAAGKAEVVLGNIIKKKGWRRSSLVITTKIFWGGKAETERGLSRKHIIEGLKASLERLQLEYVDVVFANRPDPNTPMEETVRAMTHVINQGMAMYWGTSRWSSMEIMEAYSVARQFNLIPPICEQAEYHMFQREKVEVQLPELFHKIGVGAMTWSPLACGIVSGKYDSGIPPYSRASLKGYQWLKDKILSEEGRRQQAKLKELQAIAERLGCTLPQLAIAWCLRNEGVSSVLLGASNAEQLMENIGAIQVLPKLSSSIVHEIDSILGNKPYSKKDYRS

[5] = molecular target: Voltage-gated potassium channel subunit beta-2 (Rattus norvegicus) (UniProt P62483); assay: enhancers of rat Kvbeta2 NADPH turnover – biochemical, NADPH fluorescence, primary screen (AID 623;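 active = NADPH fluorescence slope more negative than the mean of all samples by about 3 SD, 99.7% confidence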;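 also: fluorescence intensity change per second fitted from 20 to 320 s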); conditions: Recombinant KvBeta, NADPH fluorescence decrease slope, 10 min; at 10 µM; stronger effect = lower value
[6] = molecular target: Alpha-2C adrenergic receptor (Homo sapiens) (UniProt P18825); assay: compounds altering alpha2C-coupled GIRK flux – cell-based, HEK293 alpha2C/GIRK1/2, thallium flux, primary screen (AID 624;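 active = fluorescence slope after compound addition differing from the mean of all screened samples at 99.7% confidence, in either direction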;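 also: slope of fluorescence ratio to pre-addition baseline per second over 15 to 24 s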); conditions: thallium flux BTC fluorescence, at 10 µM, actives lie on both sides
Chain of Alpha-2C adrenergic receptor (Homo sapiens) (P18825 whole entry, looked up): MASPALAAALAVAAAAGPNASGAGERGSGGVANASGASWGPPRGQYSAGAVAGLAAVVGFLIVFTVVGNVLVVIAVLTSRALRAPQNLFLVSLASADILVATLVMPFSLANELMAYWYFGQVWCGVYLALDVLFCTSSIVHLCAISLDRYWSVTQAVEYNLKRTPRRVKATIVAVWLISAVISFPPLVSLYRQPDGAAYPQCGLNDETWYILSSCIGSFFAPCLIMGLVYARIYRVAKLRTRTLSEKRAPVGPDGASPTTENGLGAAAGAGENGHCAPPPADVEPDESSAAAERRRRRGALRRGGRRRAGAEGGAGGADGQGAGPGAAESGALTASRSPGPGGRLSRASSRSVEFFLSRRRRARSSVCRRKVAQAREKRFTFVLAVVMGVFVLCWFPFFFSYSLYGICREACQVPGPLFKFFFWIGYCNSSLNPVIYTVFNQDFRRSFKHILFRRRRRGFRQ

[7] = blockers of RIG-like receptor reporter activation – cell-based, Sendai virus stimulus, luciferase, 10K MLSCN set, TLR/RLR signaling modifier project, primary screen (AID 602276;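 active = inhibition at or above 50% at 10 µM; inactive = inhibition below 50%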;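 also: firefly luciferase from ISG56 promoter only with Renilla not read in this screen; 0% = Sendai virus plus DMSO and 100% = medium plus DMSO without virus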); conditions: HEK293 RL24 IRF3 luciferase reporter, at 10 µM, stronger effect = higher value
[8] = TLR3 IRF3 reporter activation blockers – cell-based, poly I:C stimulus, luciferase, 10K MLSCN set, primary screen (AID 602277); conditions: HEK293-TLR3 RL24 IRF3 luciferase reporter, at 10 µM, stronger effect = higher value

Row | SMILES | cell count [1] | inhibition [1] | inhibition of aggregation [2] | nuclei count [2] | inhibition [3] | nuclei count [3] | fluorescence slope [4] | NADPH fluorescence slope [5] | slope [6] | inhibition [7] | inhibition [8]
1 | CCN(CC)CCCN1C(=O)C(O)=C(C(C)=O)C1c1cccc(OC)c1 (stereo not drawn) | 468 | 7.8% (inactive) | 3.9% (inactive) | 97.3% | -142% (inactive) | 105% | -0.367 (inactive) | -4.4e-05 (inactive) | 0.00698 (inactive) | 11.2% (inactive) | 13.5% (inactive)
2 | COc1ccccc1NCN1C(=O)CCC1=O | 710 | 5.4% (inactive) | -0.4% (inactive) | 97.3% | -32.2% (inactive) | 104% | -0.551 (inactive) | -2.5e-05 (inactive) | 0.00722 (inactive) | 13.3% (inactive) | 26.9% (inactive)
3 | CC1CCCCC1NC(=O)Cn1nnc(-c2ccc(Cl)cc2)n1 (stereo not drawn) | 447 | 1.9% (inactive) | -8.6% (inactive) | 92.4% | -27.6% (inactive) | 99.4% | -0.578 (inactive) | -2.2e-05 (inactive) | 0.00728 (inactive) | -4.91% (inactive) | -12% (inactive)
4 | Cc1onc(-c2c(Cl)cccc2Cl)c1C(=O)NCC1CCCO1 (stereo not drawn) | 394 | 6.8% (inactive) | 15.4% (inactive) | 87.4% | -10.7% (inactive) | 113% | -0.519 (inactive) | 1.7e-05 (inactive) | 0.00578 (inactive) | -10.3% (inactive) | 10.7% (inactive)
5 | O=C1CCCC2=C1C(c1ccc(Br)cc1)c1c([nH]c(=S)[nH]c1=O)N2 (stereo not drawn) | 407 | -3.6% (inactive) | 17.6% (inactive) | 103% | -41.1% (inactive) | 109% | -0.378 (inactive) | -5.8e-05 (inactive) | 0.00391 (inactive) | 6.81% (inactive) | 17.9% (inactive)
6 | O=C(CN(Cc1ccco1)C(=O)CNS(=O)(=O)c1ccc(F)cc1)NCCc1ccccc1 | 520 | -2.1% (inactive) | -2.1% (inactive) | 92.1% | -38.5% (inactive) | 112% | -0.481 (inactive) | -2.9e-05 (inactive) | 0.00696 (inactive) | -0.0533% (inactive) | 19.8% (inactive)
7 | CCCC(=O)NCCc1cc2c(C)ccc(C)c2[nH]c1=O | 592 | -4.8% (inactive) | -1.1% (inactive) | 114% | -9% (inactive) | 117% | -0.557 (inactive) | -2.9e-05 (inactive) | 0.00601 (inactive) | 9% (inactive) | 10.9% (inactive)
8 | CCCN(CCC)S(=O)(=O)c1ccc(NS(C)(=O)=O)cc1 | 399 | 3.4% (inactive) | -3% (inactive) | 108% | -126% (inactive) | 107% | -0.391 (inactive) | 1e-05 (inactive) | 0.00362 (inactive) | 6.07% (inactive) | 12.8% (inactive)
9 | CCOC(=O)C1=C(N)OC2=C(C(=O)CC(C)(C)C2)C1c1ccco1 (stereo not drawn) | 382 | 1% (inactive) | -38.9% (inactive) | 104% | -61.3% (inactive) | 110% | -0.566 (inactive) | 5.5e-05 (inactive) | 0.00621 (inactive) | -0.305% (inactive) | -16.2% (inactive)
10 | Cc1nnc2n(-c3ccc(Cl)cc3)c(=O)c3c4c(sc3n12)CN(C)CC4 | 386 | -5.7% (inactive) | 8.9% (inactive) | 93.3% | 22% (inactive) | 89.5% | -0.477 (inactive) | -0.000149 (inactive) | 0.00624 (inactive) | -17.3% (inactive) | -5.51% (inactive)
11 | CCCn1c(O)c(CN2CCCC(C)C2)c(C)c(C#N)c1=O (stereo not drawn) | 673 | -16.4% (inactive) | 2.6% (inactive) | 91.2% | -59.7% (inactive) | 113% | -0.472 (inactive) | -2.9e-05 (inactive) | 0.00503 (inactive) | 13.3% (inactive) | 22.1% (inactive)
12 | Cc1cc2n(n1)C(c1ccccc1)Nc1ccccc1-2 (stereo not drawn) | 410 | -1.3% (inactive) | -2.5% (inactive) | 101% | -13.2% (inactive) | 119% | -0.512 (inactive) | -3.7e-05 (inactive) | 0.00459 (inactive) | -11.9% (inactive) | -26.7% (inactive)
13 | O=C(Nc1ccccn1)N1CCOCC1 | 319 | 9.3% (inactive) | 10.6% (inactive) | 95.2% | -70.8% (inactive) | 114% | -0.303 (inactive) | -5e-05 (inactive) | 0.00596 (inactive) | 1.79% (inactive) | 0.112% (inactive)
14 | CCN(CC)C(=O)C1CCCN(Cc2ccc(N(C)C)cc2)C1 (stereo not drawn) | 376 | 0% (inactive) | -25.6% (inactive) | 99% | -48.8% (inactive) | 124% | -0.462 (inactive) | 7.7e-05 (inactive) | 0.00605 (inactive) | 17.9% (inactive) | 26.8% (inactive)
15 | CCOC(=O)CSc1nnc(Cn2nnc(-c3ccccc3)n2)n1CC | 415 | -0.8% (inactive) | 5.4% (inactive) | 109% | -34.4% (inactive) | 164% | -0.402 (inactive) | 2.4e-05 (inactive) | 0.006 (inactive) | 15.9% (inactive) | 21.4% (inactive)
16 | CCOC(=O)CSc1nnc(NC(=O)c2cccc(S(=O)(=O)N3CCCCC3)c2)s1 | 626 | -1.1% (inactive) | -6.5% (inactive) | 107% | 20.8% (inactive) | 102% | -0.37 (inactive) | -9.8e-06 (inactive) | 0.00424 (inactive) | 12.1% (inactive) | 26.3% (inactive)
17 | Cc1[nH]nc2c1C(c1ccc(F)cc1)C1=C(CC(C)(C)CC1=O)N2 (stereo not drawn) | 561 | -30.6% (inactive) | 4.4% (inactive) | 98.7% | -52.8% (inactive) | 102% | -0.451 (inactive) | -8.1e-06 (inactive) | 0.00591 (inactive) | 10.5% (inactive) | 32.3% (inactive)
18 | Cc1ccc(-c2ccc(=O)n(CC(=O)NCCCN3CCCCC3C)n2)cc1 (stereo not drawn) | 397 | 5% (inactive) | 3% (inactive) | 98.2% | 14.8% (inactive) | 96% | -0.497 (inactive) | -1.9e-05 (inactive) | 0.0058 (inactive) | 11.3% (inactive) | 21.8% (inactive)
19 | COc1ccc(CNc2nc(NCc3ccc(OC)cc3)n(S(C)(=O)=O)n2)cc1 | 292 | -0.9% (inactive) | 26% (inactive) | 86.3% | 47% (inactive) | 95.3% | -0.626 (inactive) | -1.8e-05 (inactive) | 0.00366 (inactive) | 2.7% (inactive) | -1.73% (inactive)
20 | CC(=O)OCCNc1cc(N2CCN(C)CC2)c2noc3c2c1C(=O)c1ccccc1-3 | 746 | 1.6% (inactive) | -43.5% (inactive) | 114% | -15.4% (inactive) | 111% | -0.58 (inactive) | -2.8e-05 (inactive) | 0.00388 (inactive) | 27.6% (inactive) | 21.4% (inactive)
21 | CCc1nc(NCCCN2CCOCC2)c2oc3ccccc3c2n1 | 573 | -4.4% (inactive) | -12.6% (inactive) | 106% | -55.2% (inactive) | 103% | -0.465 (inactive) | -3.3e-05 (inactive) | 0.00535 (inactive) | 17.6% (inactive) | 25.2% (inactive)
22 | O=C(CCC(=O)c1cccs1)NCc1ccccc1 | 462 | -0.2% (inactive) | -5.4% (inactive) | 111% | -24.2% (inactive) | 132% | -0.622 (inactive) | -5.1e-06 (inactive) | 0.0103 (inactive) | -1.41% (inactive) | 1.97% (inactive)
23 | O=C(NCC(=O)N(c1ccc2c(c1)OCCO2)C(C(=O)NC1CCCC1)c1ccco1)c1ccco1 (stereo not drawn) | 245 | 17.9% (inactive) | -23.9% (inactive) | 83.9% | 20.3% (inactive) | 95.6% | -0.409 (inactive) | 3.7e-05 (inactive) | 0.00578 (inactive) | -2.48% (inactive) | -2.78% (inactive)
24 | O=C(CSc1nc2ccsc2c(=O)n1NC(=O)c1ccccc1)Nc1nccs1 | 414 | 3.2% (inactive) | 4% (inactive) | 98.2% | -134% (inactive) | 101% | -0.342 (inactive) | -7e-06 (inactive) | 0.00492 (inactive) | -7.17% (inactive) | 0.179% (inactive)
25 | COc1ccccc1-n1c(C)nnc1SCC(=O)Nc1cccc(C(C)=O)c1 | 388 | 4.3% (inactive) | 3.5% (inactive) | 104% | 52.4% (inactive) | 95.1% | -0.355 (inactive) | -8e-06 (inactive) | 0.00484 (inactive) | 17.5% (inactive) | 13.3% (inactive)
26 | CSC1=N/C(=C\C=C\c2cccs2)C(=O)S1 | 374 | -11.5% (inactive) | -80.1% (inactive) | 106% | 0.2% (inactive) | 115% | -0.343 (inactive) | -4.4e-05 (inactive) | 0.00431 (inactive) | 10.5% (inactive) | 28.8% (inactive)
27 | CC1CCN(Cc2ccc(-c3nn[nH]n3)cc2)CC1 | 582 | -2.9% (inactive) | 17.9% (inactive) | 96.8% | -29.4% (inactive) | 90.6% | -0.659 (inactive) | 2.2e-05 (inactive) | 0.00582 (inactive) | 15.7% (inactive) | 27.1% (inactive)
28 | COc1cc(NC(=O)CSCc2cnn(-c3ccccc3)c2-n2cccc2)cc(OC)c1 | 662 | 6.1% (inactive) | 9.3% (inactive) | 97.9% | -32% (inactive) | 98.1% | -0.315 (inactive) | -7.1e-05 (inactive) | 0.00868 (inactive) | 15.7% (inactive) | 11.2% (inactive)
